Measured values from PubChem BioAssay (NCATS).
Where “and” joins values, the source holds several entries; their conditions need not be identical. Identical values can stand only once. Inconclusive results are not listed. Where a structure was tested more than once in an assay, its records may differ in their call. Calls of active or inactive are those of the source. Unless noted, the call rests on the fitted dose curve; in most records, active means well fitted curve in the direction sought with a large enough effect; inconclusive means small, poorly fitted or top-dose-only effect, or another doubt; inactive means no such curve, though single readings can be large; an effect the other way counts as inactive or inconclusive.

Columns and labels:
[1] = target: Guanine nucleotide-binding protein G(i) subunit alpha-1 (Homo sapiens) (UniProt P63096); assay: qHTS Assay for Inhibitors of RGS12 GoLoco Motif Activity (Green Fluorophore) (AID 879);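 further: negative values mean loss of peptide binding seen as reduced polarization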
Outline: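 Fluorescence polarization assay: 50 nM Gαi1 with 10 nM FITC-labeled RGS12 GoLoco peptide in 10 mM Tris pH 7.5, 150 mM NaCl, 0.1 mM GDP, 0.05% NP40, 10 min at room temperature with compound.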

[2] = target: Cytochrome P450 3A4 (Homo sapiens) (UniProt P08684); assay: qHTS Assay for Inhibitors and Substrates of Cytochrome P450 3A4 (AID 884); further: series mostly up to about 57 µM; nearly all actives have a fitted effect of over 50% in size
Outline: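 20 nM human CYP3A4 with 25 uM Luciferin-PPXE (at KM) in 200 mM KPO4, preincubated 10 min with compound; NADPH regeneration started a 60 min RT reaction. Luciferin detected by luminescence, normalized to 57 uM ketoconazole as full inhibition.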

[3] = target: Cytochrome P450 2D6 (Homo sapiens) (UniProt P10635); assay: qHTS Assay for Inhibitors and Substrates of Cytochrome P450 2D6 (AID 891); further: nearly all actives have a fitted effect of over 60% in size; further: potency means the concentration at half of the fitted maximal effect
Outline: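 Human CYP2D6 (5 nM) with 30 uM Luciferin-ME EGE (at Km) in 100 mM KPO4, compound preincubated 10 min, then NADPH regeneration system for 60 min at room temperature. Luciferin read by luminescence; normalized to 1.43 uM quinidine.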

[4] = Confirmation and Secondary Assay for Modulators of Hemoglobin Beta Chain Splicing at IVS2 654 locus (AID 910);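 further: HeLa cells stably carrying EGFP split by mutant beta-globin IVS2-654 intron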
Outline: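 HeLa cells stably expressing EGFP interrupted by β-globin IVS2-654 intron, seeded overnight in Opti-MEM/2% FCS, then treated 2 days at 37 °C. Restored splicing read as total peak GFP intensity per well by laser scanning cytometry (488 nm excitation, 500–520 nm emission); 500 nM antisense PNA as control.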

[5] = Confirmation and Secondary Assay for Modulators of Hemoglobin Beta Chain Splicing at IVS2 705 locus (AID 930);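 further: HeLa cells stably expressing the EGFP-705 splicing reporter; GFP fluorescence per well restored by corrected splicing of the IVS2-705 intron in EGFP; series mostly up to about 46 µM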
Outline: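 Assay measures total GFP intensity per well in HeLa EGFP-705 cells after 2 days with compound; mis-splicing normally truncates EGFP, so fluorescence indicates corrected splicing.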

[6] = target: Muscarinic acetylcholine receptor M1 (Rattus norvegicus) (UniProt P08482); assay: qHTS Assay for Antagonists of Acetylcholine Muscarinic M1 Receptor: Kinetic Measurement of Intracellular Calcium Response (AID 943); further: nearly all actives have a fitted effect of over 75% in size; further: potency means the concentration at half of the fitted maximal effect
Outline: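 CHO cells stably expressing rat M1 were loaded with no-wash Fluo-4 dye for 1 h at 37C, pre-incubated 10 min with compound, then challenged with EC80 carbachol (100 nM final); kinetic calcium read 4 min, peak/basal ratio.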

[7] = target: Muscarinic acetylcholine receptor M1 (Rattus norvegicus) (UniProt P08482); assay: qHTS Assay for Antagonists of Acetylcholine Muscarinic M1 Receptor: Measurement of IP-One Response (AID 944); further: nearly all actives have a fitted effect of over 75% in size; further: potency means the concentration at half of the fitted maximal effect
Outline: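 CHO cells expressing rat M1 receptor, recovered overnight, were pre-incubated 10 min with compound, then stimulated 30 min with carbachol at EC80 (200 nM) in LiCl-containing buffer, pH 7.4. IP1 accumulation was read by HTRF (620/665 nm).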

[8] = target: Pyruvate kinase (Leishmania mexicana) (UniProt Q27686); assay: qHTS Validation Assay for Inhibitors of Leishmania Mexicana Pyruvate Kinase (AID 945); further: potency means the concentration at half of the fitted maximal effect
Outline: (§1)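 Pyruvate kinase activity of E451W LmPYK (0.2 nM) was followed as ATP output after 1 h at room temperature with 0.5 mM PEP and 0.1 mM ADP, detected by PKLight luminescence.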

[9] = target: Cytochrome P450 2C9 (Homo sapiens) (UniProt P11712); assay: qHTS Assay for Inhibitors and Substrates of Cytochrome P450 2C9 (AID 883); further: nearly all actives have a fitted effect of over 60% in size; further: potency means the concentration at half of the fitted maximal effect
Outline: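 10nM CYP2C9 + 100uM Luciferin-H (=KM), 25mM KPO4; cpd 10 min 37C; NADPH regen, 60 min 37C; stop/detect with P450 Glo-Buffer 20 min; luminescence. Norm. to 57uM sulphaphenazole as full inhibition.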

[10] = target: Cytochrome P450 3A4 (Homo sapiens) (UniProt P08684); assay: qHTS Assay for Activators of Cytochrome P450 3A4 (AID 885); further: nearly all actives have a fitted effect of over 65% in size
Outline: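 20nM CYP3A4 + 25uM Luciferin-PPXE (=KM), 200mM KPO4; cpd 10 min RT; NADPH regen, 60 min RT; stop w/ detection buffer, 20 min; luminescence. Normalized to 57 uM ketoconazole.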

[11] = qHTS Assay for Identification of Small Molecule Antagonists for Thrombopoietin (TPO) Signaling Pathway (AID 918); settings: TPO-dependent cell signaling reporter, antagonist mode; further: potency means the concentration at half of the fitted maximal effect; nearly all actives have a fitted effect of over 60% in size
Outline: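 Murine Ba/F3 cells stably expressing human TPO receptor and a Glycoprotein IIb promoter–luciferase reporter were IL-3-starved overnight, treated with compounds plus TPO (26 pM final, its EC50) for 24 hrs at 37 C, then read by luminescence.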

[12] = target: Pyruvate kinase PKM (Homo sapiens) (UniProt P14618); assay: qHTS Assay for Activators of Human Muscle Pyruvate Kinase (AID 954; active means well fitted curve in the direction sought with a large enough effect, not every such curve was filed as active)
Outline: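 Luminescence from a luciferase ATP-detection/stop reagent reported PKM2 activity. Reactions contained 0.1 nM purified human enzyme, 0.5 mM PEP, 0.1 mM ADP and 7 mM MgCl2 at pH 7.2, run 1 h at RT.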

[13] = qHTS Assay for Identification of Small Molecule Agonists for Thrombopoietin (TPO) Signaling Pathway (AID 917); further: potency means the concentration at half of the fitted maximal effect
Outline: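 IL-3-dependent murine pro-B Ba/F3 cells, stably transfected with human TPO receptor and GpIIb-promoter luciferase, are incubated 24 hrs at 37 C with test compound and 26 pM TPO; luciferase signal is read after 10 min at room temperature.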

[14] = MultiTox-Fluor Cytotoxicity Assay - LYMP1-001 - Dead Cells (AID 946)
Outline: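 AC50 from Hill fit of concentration-response; data normalized to DMSO (basal) and 15 uM tetraoctylammonium bromide (100%). LYMP1-001 lymphoblastoid cells, 2500/well, 16 hr compound at 37 C; dead-cell protease fluorescence, Ex/Em 485/520.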

[15] = MultiTox-Fluor Cytotoxicity Assay - LYMP1-001 - Live Cells (AID 947)
[16] = MultiTox-Fluor Cytotoxicity Assay - LYMP1-002 - Live Cells (AID 955)
Outline: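 Human lymphoblastoid LYMP1-002 cells, 2500/well in complete medium, rested 5 hr at 37 C, then exposed to compounds for 16 hr at 37 C. Live-cell protease cleavage of GF-AFC read by fluorescence (Ex/Em 405/510) after 60 min at room temperature; AC50 from Hill fits.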

[17] = qHTS Assay for Identification of Small Molecule Antagonists for NFkB Signaling Pathway (AID 895; active means well fitted inhibition curve with a large enough effect in the signal ratio, with a control signal flat, not every such curve was filed as active; the % refers to the signal ratio)
Outline: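 ME-180 NFkB-bla cells (beta-lactamase under NFkB response element), plated overnight, treated with compound then 10 pM TNF alpha (about EC50) for 5 hrs at 37 C. LiveBLAzer FRET read at 460/530 nm emission, 405 nm excitation.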

[18] = target: Pyruvate kinase (Leishmania mexicana) (UniProt Q27686); assay: qHTS Validation Assay for Activators of Leishmania Mexicana Pyruvate Kinase (AID 959)
Outline: as §1

Measured: Potency

Chain of Cytochrome P450 2D6 (Homo sapiens) (P10635 whole entry, looked up): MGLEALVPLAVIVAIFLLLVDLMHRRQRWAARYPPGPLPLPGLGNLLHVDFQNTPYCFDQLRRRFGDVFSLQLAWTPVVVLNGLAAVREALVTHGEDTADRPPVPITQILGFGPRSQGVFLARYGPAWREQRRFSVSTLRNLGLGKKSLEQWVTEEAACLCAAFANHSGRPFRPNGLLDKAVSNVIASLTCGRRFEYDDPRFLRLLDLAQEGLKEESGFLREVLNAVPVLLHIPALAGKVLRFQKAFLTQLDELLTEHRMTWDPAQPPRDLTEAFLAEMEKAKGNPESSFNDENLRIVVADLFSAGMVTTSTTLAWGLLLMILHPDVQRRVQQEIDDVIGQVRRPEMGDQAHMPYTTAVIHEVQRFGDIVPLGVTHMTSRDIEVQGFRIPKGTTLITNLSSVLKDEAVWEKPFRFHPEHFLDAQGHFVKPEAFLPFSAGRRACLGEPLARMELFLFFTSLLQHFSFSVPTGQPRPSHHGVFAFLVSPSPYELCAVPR
Chain of Guanine nucleotide-binding protein G(i) subunit alpha-1 (Homo sapiens) (P63096 whole entry, looked up): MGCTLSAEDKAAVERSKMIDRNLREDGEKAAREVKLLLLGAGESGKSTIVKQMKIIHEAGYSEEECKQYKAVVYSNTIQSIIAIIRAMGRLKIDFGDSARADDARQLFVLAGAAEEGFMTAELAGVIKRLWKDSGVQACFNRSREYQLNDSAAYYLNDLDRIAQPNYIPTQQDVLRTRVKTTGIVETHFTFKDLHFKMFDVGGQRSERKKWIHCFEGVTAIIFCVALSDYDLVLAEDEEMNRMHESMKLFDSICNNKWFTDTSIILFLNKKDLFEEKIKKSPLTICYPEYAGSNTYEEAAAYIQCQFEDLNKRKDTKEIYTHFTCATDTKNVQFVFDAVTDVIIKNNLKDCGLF
Chain of Pyruvate kinase (Leishmania mexicana) (Q27686 2-499 E452W): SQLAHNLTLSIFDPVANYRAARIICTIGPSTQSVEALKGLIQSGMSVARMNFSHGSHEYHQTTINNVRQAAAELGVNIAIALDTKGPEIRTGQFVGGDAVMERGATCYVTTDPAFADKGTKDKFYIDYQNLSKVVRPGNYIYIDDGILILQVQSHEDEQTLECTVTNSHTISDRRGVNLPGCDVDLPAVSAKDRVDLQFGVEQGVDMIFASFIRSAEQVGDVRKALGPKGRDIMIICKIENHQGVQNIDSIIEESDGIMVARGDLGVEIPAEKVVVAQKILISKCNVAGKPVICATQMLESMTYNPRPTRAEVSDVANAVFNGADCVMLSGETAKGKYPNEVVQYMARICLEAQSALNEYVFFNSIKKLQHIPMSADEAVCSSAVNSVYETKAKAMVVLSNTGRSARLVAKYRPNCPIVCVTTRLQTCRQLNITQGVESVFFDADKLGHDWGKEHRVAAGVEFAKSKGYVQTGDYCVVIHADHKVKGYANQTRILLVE
Chain of Muscarinic acetylcholine receptor M1 (Rattus norvegicus) (P08482 whole entry, looked up): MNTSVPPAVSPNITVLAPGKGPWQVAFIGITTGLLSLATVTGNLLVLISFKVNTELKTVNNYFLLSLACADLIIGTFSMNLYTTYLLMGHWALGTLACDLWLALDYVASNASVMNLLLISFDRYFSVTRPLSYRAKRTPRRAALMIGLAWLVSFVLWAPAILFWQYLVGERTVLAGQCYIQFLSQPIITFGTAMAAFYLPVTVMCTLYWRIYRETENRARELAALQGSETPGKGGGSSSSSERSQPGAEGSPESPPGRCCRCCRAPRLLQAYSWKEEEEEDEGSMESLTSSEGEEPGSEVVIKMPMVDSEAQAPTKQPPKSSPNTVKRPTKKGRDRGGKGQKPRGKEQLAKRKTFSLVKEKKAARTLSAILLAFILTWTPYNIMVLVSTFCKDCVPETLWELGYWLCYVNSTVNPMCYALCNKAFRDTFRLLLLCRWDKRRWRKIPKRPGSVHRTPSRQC
Chain of Cytochrome P450 2C9 (Homo sapiens) (P11712 whole entry, looked up): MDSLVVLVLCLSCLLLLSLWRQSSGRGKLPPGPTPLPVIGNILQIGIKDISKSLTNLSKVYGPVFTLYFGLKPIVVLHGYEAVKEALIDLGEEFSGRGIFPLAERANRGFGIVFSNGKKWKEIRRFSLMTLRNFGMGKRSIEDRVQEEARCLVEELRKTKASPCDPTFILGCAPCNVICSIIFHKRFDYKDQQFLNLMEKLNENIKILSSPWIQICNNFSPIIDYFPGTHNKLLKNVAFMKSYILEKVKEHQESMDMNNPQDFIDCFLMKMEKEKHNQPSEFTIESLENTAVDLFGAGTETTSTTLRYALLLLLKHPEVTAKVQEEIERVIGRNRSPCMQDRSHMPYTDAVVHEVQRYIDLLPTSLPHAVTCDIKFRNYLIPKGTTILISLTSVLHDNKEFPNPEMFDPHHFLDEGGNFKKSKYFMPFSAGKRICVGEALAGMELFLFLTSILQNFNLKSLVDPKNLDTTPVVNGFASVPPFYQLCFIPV
Chain of Pyruvate kinase PKM (Homo sapiens) (P14618 whole entry, looked up): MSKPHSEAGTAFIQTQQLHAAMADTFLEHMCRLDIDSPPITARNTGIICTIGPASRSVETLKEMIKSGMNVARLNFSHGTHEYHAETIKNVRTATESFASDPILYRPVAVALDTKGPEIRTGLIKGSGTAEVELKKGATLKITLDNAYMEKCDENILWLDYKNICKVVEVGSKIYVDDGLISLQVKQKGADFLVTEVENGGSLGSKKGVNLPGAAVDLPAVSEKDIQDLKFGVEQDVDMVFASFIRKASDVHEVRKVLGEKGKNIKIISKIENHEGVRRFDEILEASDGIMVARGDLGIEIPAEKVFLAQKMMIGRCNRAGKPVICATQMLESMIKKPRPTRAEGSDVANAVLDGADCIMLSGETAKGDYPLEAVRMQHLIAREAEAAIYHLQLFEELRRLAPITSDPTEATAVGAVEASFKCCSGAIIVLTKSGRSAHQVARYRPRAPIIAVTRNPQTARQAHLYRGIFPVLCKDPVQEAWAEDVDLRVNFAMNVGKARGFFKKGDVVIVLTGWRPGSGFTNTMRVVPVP
Chain of Cytochrome P450 3A4 (Homo sapiens) (P08684 whole entry, looked up): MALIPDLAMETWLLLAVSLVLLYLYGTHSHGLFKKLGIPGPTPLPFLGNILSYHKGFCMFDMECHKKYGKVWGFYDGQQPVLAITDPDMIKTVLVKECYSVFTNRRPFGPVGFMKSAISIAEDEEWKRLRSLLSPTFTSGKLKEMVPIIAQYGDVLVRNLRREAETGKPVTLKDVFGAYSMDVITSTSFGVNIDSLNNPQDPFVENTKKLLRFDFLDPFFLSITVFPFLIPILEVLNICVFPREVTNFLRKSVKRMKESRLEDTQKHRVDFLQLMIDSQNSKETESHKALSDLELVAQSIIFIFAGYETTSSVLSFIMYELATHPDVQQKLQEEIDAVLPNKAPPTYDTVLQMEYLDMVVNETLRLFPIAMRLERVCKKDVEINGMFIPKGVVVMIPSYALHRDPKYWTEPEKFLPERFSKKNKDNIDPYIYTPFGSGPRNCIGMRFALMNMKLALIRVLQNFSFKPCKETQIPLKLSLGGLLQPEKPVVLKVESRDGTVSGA

CN(C)CCC=C1c2ccccc2C=Cc2ccccc21
inactive: [1] | [2] | [4] | [5] | [8]
active: [3] 6.31 µM | [6] 0.0316 µM | [7] 0.112 µM

Clc1ccc2c(c1)C(N1CCNCC1)=Nc1ccccc1O2
inactive: [1] | [9] | [10] | [4] | [5] | [8] | [12]
active: [11] 10 µM

Nc1c2c(nc3ccccc13)CCCC2
active: [3] 5.01 µM
not listed: [2] | [6] | [7] | [9] | [11] | [17] | [18]
inactive: all other assays above

COC(=O)Nc1nc2ccc(C(=O)c3cccs3)cc2[nH]1
inactive: [1] | [9] | [2] | [3] | [4] | [5] | [8] | [12]

Cc1cc(C(C)(C)C)c(O)c(C)c1CC1=NCCN1
active: [3] 3.98 µM and 39.8 nM
inactive: [1] | [10] | [4] | [13] | [5] | [8] | [12]

Cc1cc(C(C)(C)C)cc(C)c1CC1=NCCN1
active: [3] 3.98 µM
inactive: [1] | [10] | [4] | [13] | [5] | [8]

CCC1(c2ccccc2)C(=O)NCNC1=O
not listed: [6] | [7] | [8] | [10] | [11] | [18]
inactive: all other assays above

CN1C(C(=O)Nc2ccccn2)=C(O)c2ccccc2S1(=O)=O
active: [9] 3.98 µM
inactive: [1] | [10] | [3] | [4] | [13] | [5] | [8]

COc1nc(C)nc(Cl)c1NC1=NCCN1
inactive: [1] | [2] | [13] | [8]

O=c1[nH]cc(F)c(=O)[nH]1
inactive: [1] | [9] | [2] | [3] | [5] | [8] | [14] | [15] | [16]

CC(C)C(=O)Nc1ccc([N+](=O)[O-])c(C(F)(F)F)c1
inactive: [1] | [10] | [3] | [4] | [13] | [5] | [8] | [14] | [15] | [16]

NC(=O)OCC(COC(N)=O)c1ccccc1
inactive and 794 nM (active): [3]
inactive: [1] | [9] | [17] | [13] | [7] | [8]

O=C1N(c2ccccc2)c2ccccc2C1(Cc1ccncc1)Cc1ccncc1
active: [9] 3.98 µM and 7.94 µM
inactive: [1] | [3] | [6] | [7] | [8] | [12]

CN1CCC(=C2c3ccccc3CC(=O)c3sccc32)CC1
active: [3] 7.94 µM and 3.16 µM and 5.01 µM
inactive: [1] | [2] | [4] | [13] | [5] | [8]

O=c1c(-c2ccc(O)cc2)coc2cc(O)cc(O)c12
active: [13] 1.58 µM | [8] 12.6 µM
not listed: [2] | [6] | [7] | [11] | [12] | [17]
inactive: all other assays above
